PubChem BioAssay (NCI)
About 83,000 compounds went through this panel and 20% of them were active in at least one assay; those are over-represented in the sample as a whole.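 Treatment: one concentration, 48 hours, 96-well format. Scoring: percent growth, with anything below 10 considered active.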 Activity calls are given as the source filed them.

Columns and labels:
Test in all cases: NCI-60 one-dose screen, 48 h (100 = growth as untreated, 0 = no growth, -100 = all killed)
Conditions in all cases: 10 µM unless noted
[1] = test system: T-47D breast
[2] = test system: BT-549 breast
[3] = test system: MDA-MB-435 melanoma
[4] = test system: SW-620 colon
[5] = test system: MCF7 breast
[6] = test system: HCT-116 colon
[7] = test system: HCC-2998 colon
[8] = test system: KM12 colon

Measured: growth

CCCCCCCCCc1ccc(OC(C)=O)cc1
inactive: [1] 108% | [2] 112% | [3] 109% | [4] 102% | [5] 102% | [6] 110% | [7] 113% | [8] 106%

C=CCC(O)C=C (stereo not given)
inactive: [1] 95.6% | [2] 104% | [3] 111% | [4] 104% | [5] 98.2% | [6] 105% | [7] 113% | [8] 102%

Cc1ccccc1NC(=O)Oc1ccc(Cl)cc1C(=O)c1ccccc1
inactive: [1] 104% | [2] 92.3% | [3] 103% | [4] 98.5% | [5] 105% | [6] 90.2% | [7] 107% | [8] 90.4%

CCN(Cc1ccc(Cl)c(Cl)c1)c1ccc2nc(N)nc(N)c2c1C
inactive: [2] 46.4%
active: [1] -78% | [3] -77.4% | [4] -78.2% | [5] -92.9% | [6] -82.4% | [7] -93.6% | [8] -92.6%

CCOC(=O)/C(C)=C\c1ccc(OC)c(OC)c1
inactive: [1] 90.2% | [2] 89% | [3] 102% | [4] 106% | [5] 101% | [6] 94.2% | [7] 103% | [8] 102%

CCNc1ccc2ccccc2c1N=Nc1ccc(N=Nc2ccccc2)cc1
inactive: [1] 84.7% | [2] 120% | [3] 110% | [4] 99.8% | [5] 85.2% | [6] 72% | [7] 110% | [8] 105%

COC(=O)c1ccccc1C(=O)c1c(C)cc(C)cc1C
inactive: [1] 88.8% | [2] 106% | [3] 97.6% | [4] 93.2% | [5] 102% | [6] 99.7% | [7] 94.4% | [8] 102%

CC1(C)OC2C(CO)OC(n3ccc(=O)[nH]c3=O)C2O1 (stereo not given)
inactive: [1] 89.4% | [2] 104% | [3] 101% | [4] 96.3% | [5] 97.7% | [6] 98.2% | [7] 102% | [8] 102%

Nc1cc(F)ccc1[N+](=O)[O-]
inactive: [1] 104% | [2] 103% | [3] 111% | [4] 104% | [5] 97.6% | [6] 97.9% | [7] 102% | [8] 104%

CC(C)c1ccccc1NC(=O)N1CCC(C(C)C)CC1
inactive: [1] 111% | [2] 103% | [3] 91.9% | [4] 107% | [5] 97.5% | [6] 108% | [7] 109% | [8] 113%

O=S(=O)(O)c1cccnc1
inactive: [1] 106% | [2] 111% | [3] 102% | [4] 98.9% | [5] 99.9% | [6] 126% | [7] 153% | [8] 101%

OC(CBr)CCBr (stereo not given)
inactive: [1] 93.6% | [2] 124% | [3] 97.2% | [4] 104% | [5] 86.6% | [6] 104% | [7] 111% | [8] 113%

CC1(C)OC(=O)CC1=O
inactive: [1] 82% | [2] 98.1% | [3] 104% | [4] 100% | [5] 99.3% | [6] 103% | [7] 100% | [8] 102%

COc1cc(C(=O)N2CCN(c3ccccc3)CC2)c2ccccc2n1
active: [3] -24.2% | [6] 8.75% | [7] -20.3% | [8] 2.35%
inactive: [1] 51.1% | [2] 12.7% | [4] 25.2% | [5] 15.8%

OCC(O)COc1ccc(Cl)cc1Cl (stereo not given)
inactive: [1] 81.5% | [2] 101% | [3] 103% | [4] 114% | [5] 95.6% | [6] 93% | [7] 98.3% | [8] 106%

CC1CC(C)S(=O)(=O)C1 (stereo not given)
inactive: [1] 109% | [2] 103% | [3] 106% | [4] 108% | [5] 102% | [6] 114% | [7] 99% | [8] 102%

CCCCCCCCCCC(=O)CCCCCCCCCC
inactive: [1] 92.3% | [2] 95.3% | [3] 106% | [4] 104% | [5] 101% | [6] 94.9% | [7] 94.4% | [8] 104%

COc1ccc(C(=O)C(=O)c2ccccc2)cc1
inactive: [1] 104% | [2] 112% | [3] 95.1% | [4] 100% | [5] 103% | [6] 105% | [7] 104% | [8] 102%

O=C1C=C(c2ccccc2)C(O)(c2ccccc2)C1 (stereo not given)
inactive: [1] 90.6% | [2] 94.8% | [3] 97.4% | [4] 108% | [5] 98.2% | [6] 98.4% | [7] 122% | [8] 107%

Cc1ccc(N)c(S(=O)(=O)O)c1
inactive: [1] 101% | [2] 104% | [3] 117% | [4] 101% | [5] 98.9% | [6] 98.1% | [7] 95.7% | [8] 101%

CC(c1ccccc1)N(C)C (stereo not given)
inactive: [1] 112% | [2] 101% | [3] 119% | [4] 117% | [5] 99.5% | [6] 93.8% | [7] 113% | [8] 101%

O=C(O)c1c[nH]c2ccccc2c1=O
inactive: [1] 89.5% | [2] 101% | [3] 107% | [4] 108% | [5] 93.9% | [6] 95% | [7] 102% | [8] 100%

N#C/C(=C\c1ccc(C#N)cc1)C(=O)c1ccccc1
inactive: [1] 65.4% | [2] 112% | [3] 107% | [4] 109% | [5] 97.5% | [6] 97.8% | [7] 104% | [8] 107%

C=COC(=O)C(C)(C)C
inactive: [1] 93.8% | [2] 89% | [3] 101% | [4] 98.4% | [5] 96% | [6] 109% | [7] 94.1% | [8] 107%

CC1CCC(C(C)(C)[N+](C)(C)C)CC1 (stereo not given)
inactive: [1] 98.8% | [2] 92.6% | [3] 108% | [4] 105% | [5] 94.4% | [6] 98.4% | [7] 93.7% | [8] 99.7%

CCOC(=O)c1ccc(C(C)(C)C)cc1
inactive: [1] 105% | [2] 109% | [3] 108% | [4] 107% | [5] 104% | [6] 102% | [7] 100% | [8] 105%

CCNC(=O)OCCc1c2ccccc2nc2ccccc12
inactive: [1] 109% | [2] 111% | [3] 118% | [4] 101% | [5] 89.6% | [6] 94.1% | [7] 110% | [8] 114%

CCCCCCCCCCCCCC/C=C\C(CC(=O)O)C(=O)O (stereo not given)
inactive: [1] 115% | [2] 116% | [3] 126% | [4] 103% | [5] 105% | [6] 103% | [7] 102% | [8] 103%

CC(=O)NNC(=S)N/C=C/c1c(C)ccc([N+](=O)[O-])c1[N+](=O)[O-]
inactive: [1] 110% | [2] 99.9% | [3] 100% | [4] 110% | [5] 96.2% | [6] 89.9% | [7] 107% | [8] 97.2%

Nc1ncc([N+](=O)[O-])cn1
inactive: [1] 103% | [2] 111% | [3] 113% | [4] 104% | [5] 98.1% | [6] 106% | [7] 107% | [8] 101%

CCOC(=O)Nc1nccs1
inactive: [1] 94.8% | [2] 101% | [3] 111% | [4] 110% | [5] 101% | [6] 104% | [7] 118% | [8] 107%

Cc1ccc[n+](CCC(N)=O)c1
inactive: [1] 91.7% | [2] 110% | [3] 101% | [4] 96.7% | [5] 94.3% | [6] 115% | [7] 93.1% | [8] 91.1%

CC(=O)OC/C(C)=C\CC(C)COC(C)=O (stereo not given)
inactive: [1] 104% | [2] 102% | [3] 94.9% | [4] 97.6% | [5] 90.2% | [6] 95.1% | [7] 103% | [8] 104%

O=[N+]([O-])c1ccc2[nH]c(=S)n(/C=C(/c3ccc(Cl)cc3Cl)S(=O)(=O)Cc3ccc(Cl)cc3Cl)c2c1
inactive: [1] 90.2% | [2] 93.9% | [3] 103% | [4] 114% | [5] 87.8% | [6] 82.8% | [7] 105% | [8] 108%

ClCC(Cl)[C@@H]1CC2C=CC1C2 (stereo not given in full)
inactive: [1] 98.8% | [2] 103% | [3] 96.9% | [4] 105% | [5] 98.1% | [6] 98.4% | [7] 118% | [8] 115%
